From PubChem BioAssay
Unmarked numbers belong to inactive results. For some assays here: Measured potencies and affinities stand elsewhere. Active and inactive are the calls of the source. Unless noted, how the calls were made is not given here.

Legend:
[1] = antimalarial activity against Dd2 strain (AID 2302;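 active means growth inhibition above 50% at the single 2 µM test dose, taken to imply half-maximal potency below 2 µM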;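 further: 0% = DMSO untreated growth and 100% = chloroquine plus artemisinin killed control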); conditions: P. falciparum Dd2 in RBCs, LDH growth readout, 72 h; at 2 µM; active compounds read high
[2] = HepG2 cytotoxicity, primary screen, cytotoxicity control for P. falciparum antimalarial project, cell-based, ATP luminescence (AID 2303;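 active means inhibition above 50%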;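 further: 0% = DMSO wells and 100% = digitonin-killed cells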); conditions: HepG2 viability, 24-48 h, at 10 µM, active compounds read high
[3] = target: L-lactate dehydrogenase (Plasmodium falciparum (isolate CDC / Honduras)) (UniProt Q27743); experiment: PfLDH activity inhibition – cell lysate, 3D7 strain, counter-screen for P. falciparum growth inhibition project (AID 2304);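 further: 0% = vehicle and 100% = reference inhibitor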; conditions: P. falciparum 3D7 crude extract, LDH APAD/NBT absorbance; at 2 µM; active compounds read high
[4] = inhibition of 3D7 malaria parasite growth – strain 3D7 (AID 2306);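 further: 0% = DMSO wells and 100% = chloroquine plus artemisinin control wells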; conditions: P. falciparum 3D7 erythrocytic growth, LDH absorbance, 72 h; at 2 µM; active compounds read high
[5] = target: Calcium-dependent protein kinase 1 (Plasmodium falciparum (isolate 3D7)) (UniProt P62344); experiment: PfCDPK1 kinase inhibitors, biochemical, TCAMS library (AID 1159585; cut-off not given, nearly all actives have IC50 up to about 0.98 µM;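 further: inhibitors leave more ATP so luminescence rises with inhibition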); conditions: recombinant PfCDPK1, Kinase-Glo ATP depletion luminescence
[6] = target: Plasmodium falciparum protein kinase 6 (PK6, PF3D7_1337100) (UniProt Q8IDW1); experiment: PfPK6 kinase inhibitors, biochemical, TCAMS library (AID 1159586); conditions: recombinant PfPK6, Kinase-Glo ATP depletion luminescence
[7] = target: Protein kinase 7 (PK7), Plasmodium falciparum 3D7 (PF3D7_0213400) (UniProt Q7YTF7); experiment: inhibition of Plasmodium PK7 catalytic activity – biochemical, TCAMS antimalarial set, Kinase-Glo luminescence (AID 1159587); conditions: recombinant PfPK7, Kinase-Glo ATP depletion luminescence
[8] = target: Calcium-dependent protein kinase 4 (Plasmodium falciparum (isolate 3D7)) (UniProt Q8IBS5); experiment: PfCDPK4 kinase inhibitors, biochemical, TCAMS library (AID 1159588; cut-off not given, nearly all actives have IC50 up to about 0.91 µM); conditions: recombinant PfCDPK4, Kinase-Glo ATP depletion luminescence
Calcium-dependent protein kinase 4 (Plasmodium falciparum (isolate 3D7)), sequence (Q8IBS5 whole entry, looked up): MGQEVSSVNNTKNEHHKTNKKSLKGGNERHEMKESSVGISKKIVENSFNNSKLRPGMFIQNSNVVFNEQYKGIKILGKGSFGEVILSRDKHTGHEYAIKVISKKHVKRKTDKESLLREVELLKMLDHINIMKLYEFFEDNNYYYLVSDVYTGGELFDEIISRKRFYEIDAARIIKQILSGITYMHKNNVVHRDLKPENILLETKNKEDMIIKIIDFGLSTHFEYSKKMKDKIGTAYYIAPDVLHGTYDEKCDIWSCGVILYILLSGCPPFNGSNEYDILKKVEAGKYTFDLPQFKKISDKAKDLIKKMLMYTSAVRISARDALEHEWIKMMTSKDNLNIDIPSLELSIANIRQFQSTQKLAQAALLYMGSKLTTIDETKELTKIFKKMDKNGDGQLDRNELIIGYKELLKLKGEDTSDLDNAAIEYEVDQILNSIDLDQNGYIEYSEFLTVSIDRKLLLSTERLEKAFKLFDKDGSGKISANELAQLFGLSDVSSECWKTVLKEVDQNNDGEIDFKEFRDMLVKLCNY

Calcium-dependent protein kinase 1 (Plasmodium falciparum (isolate 3D7)), sequence (P62344 whole entry, looked up): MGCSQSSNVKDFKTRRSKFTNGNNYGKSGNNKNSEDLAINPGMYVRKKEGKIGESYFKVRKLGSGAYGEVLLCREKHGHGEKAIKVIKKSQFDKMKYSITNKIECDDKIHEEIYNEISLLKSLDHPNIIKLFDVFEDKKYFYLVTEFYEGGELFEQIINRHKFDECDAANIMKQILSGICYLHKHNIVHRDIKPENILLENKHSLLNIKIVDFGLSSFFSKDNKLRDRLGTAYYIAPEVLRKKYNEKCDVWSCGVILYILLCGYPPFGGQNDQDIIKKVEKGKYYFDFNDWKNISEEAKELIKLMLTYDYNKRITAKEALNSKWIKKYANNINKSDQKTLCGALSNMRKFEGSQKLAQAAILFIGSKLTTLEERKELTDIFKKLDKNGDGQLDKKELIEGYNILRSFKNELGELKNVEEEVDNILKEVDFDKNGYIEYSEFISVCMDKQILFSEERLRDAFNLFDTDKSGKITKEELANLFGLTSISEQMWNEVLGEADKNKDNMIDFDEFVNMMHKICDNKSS
Plasmodium falciparum protein kinase 6 (PK6, PF3D7_1337100), sequence (Q8IDW1 1-305): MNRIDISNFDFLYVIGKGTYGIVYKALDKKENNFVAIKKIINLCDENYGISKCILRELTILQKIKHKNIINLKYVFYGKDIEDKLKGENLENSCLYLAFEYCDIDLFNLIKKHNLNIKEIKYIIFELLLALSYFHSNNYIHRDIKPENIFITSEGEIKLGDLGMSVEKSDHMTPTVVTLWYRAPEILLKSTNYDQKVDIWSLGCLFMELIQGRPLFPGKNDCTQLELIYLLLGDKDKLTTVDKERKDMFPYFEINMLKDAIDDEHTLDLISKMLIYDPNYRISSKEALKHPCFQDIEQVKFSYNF
Protein kinase 7 (PK7), Plasmodium falciparum 3D7 (PF3D7_0213400), sequence (Q7YTF7 1-343): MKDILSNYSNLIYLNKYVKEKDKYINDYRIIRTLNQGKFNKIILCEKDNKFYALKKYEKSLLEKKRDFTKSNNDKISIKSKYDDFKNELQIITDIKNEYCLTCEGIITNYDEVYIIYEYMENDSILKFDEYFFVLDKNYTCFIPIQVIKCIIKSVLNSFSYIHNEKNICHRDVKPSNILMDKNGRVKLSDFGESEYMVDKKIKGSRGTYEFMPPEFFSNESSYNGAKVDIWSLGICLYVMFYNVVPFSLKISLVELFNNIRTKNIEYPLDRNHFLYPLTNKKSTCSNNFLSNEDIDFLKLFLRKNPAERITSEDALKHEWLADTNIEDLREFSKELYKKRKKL
L-lactate dehydrogenase (Plasmodium falciparum (isolate CDC / Honduras)), sequence (Q27743 whole entry, looked up): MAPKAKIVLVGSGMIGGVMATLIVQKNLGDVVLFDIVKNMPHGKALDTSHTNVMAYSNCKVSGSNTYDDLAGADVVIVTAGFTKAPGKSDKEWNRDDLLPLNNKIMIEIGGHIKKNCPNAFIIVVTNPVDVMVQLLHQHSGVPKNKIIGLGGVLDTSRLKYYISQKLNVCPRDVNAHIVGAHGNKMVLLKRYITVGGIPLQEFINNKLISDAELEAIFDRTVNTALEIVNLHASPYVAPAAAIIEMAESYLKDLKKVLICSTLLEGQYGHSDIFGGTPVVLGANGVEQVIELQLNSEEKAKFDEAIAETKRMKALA

Compound | growth inhibition [1] | inhibition [2] | inhibition [3] | growth inhibition [4] | outcome [5] | outcome [6] | outcome [7] | outcome [8]
COc1cc(C(=O)NC2CCN(Cc3ccccc3)CC2)ccc1-c1nc2cc(Cl)c(C)cc2[nH]1 | 97% (active) | -3% | 0% | 99% (active) | inactive | inactive | inactive | inactive
Cc1cc(NCCC(=O)NCCOc2ccccc2)nc(NCCc2ccc(F)cc2)n1 | 4% | 14% | 2% | 97% (active) | inactive | inactive | inactive | inactive
COc1cccc(-c2cc(C(=O)Nc3cc(Oc4ccc(O)cc4)cc([N+](=O)[O-])c3)on2)c1 | 30% | 16% | 7% | 89% (active) | inactive | inactive | inactive | inactive
Cc1cccc2[nH]c(-c3cccc(-c4ccc(NC(=O)C5CCCO5)cc4)c3)nc12 (stereo not given) | 13% | 10% | -4% | 91% (active) | inactive | inactive | inactive | inactive
CC(C)CCNC(=O)c1cnc2c(O)cccc2c1Nc1cccc(NC(=O)c2ccc(F)cc2)c1 | 43% | 51% (active) | -1% | 93% (active) | inactive | inactive | inactive | inactive
COc1cc(F)c2ncc(Cl)c([C@H](O)CN3CCC(NCc4ccc5c(n4)NC(=O)CO5)CC3)c2c1 | 99% (active) | 14% | -1% | 99% (active) | inactive | inactive | inactive | inactive
NS(=O)(=O)c1cccc(-c2ccc3nccc(-c4cccc(S(N)(=O)=O)c4)c3c2)c1 | 99% (active) | 40% | 4% | 98% (active) | inactive | inactive | inactive | inactive
COc1ccc2nccc(NN=Cc3cccc([N+](=O)[O-])c3)c2c1 | 98% (active) | 4% | -8% | 100% (active) | inactive | inactive | inactive | inactive
CN1CCCC(COc2cc3c(cc2Br)CCN3C(=O)Nc2ccc(-c3ccncc3)c(Cl)c2)C1 (stereo not given) | 96% (active) | 99% (active) | -2% | 100% (active) | inactive | inactive | inactive | inactive
CC(=O)c1ccccc1C(=O)N1CCOc2ccc(C(O)C(c3ccccc3)c3ccccc3)cc2C1 (stereo not given) | 98% (active) | 10% | 3% | 96% (active) | inactive | inactive | inactive | inactive
CNCCCNc1ccnc2cc(Cl)ccc12 | 25% | 11% | -1% | 101% (active) | inactive | inactive | inactive | inactive
CN(C)CCOc1cc(NC(=O)Nc2cccc([N+](=O)[O-])c2)ccc1I | 51% (active) | 8% | 6% | 102% (active) | inactive | inactive | inactive | inactive
CCN(CC)CCN(Cc1ccc(-c2ccc(C(F)(F)F)cc2)cc1)C(=O)Cn1c(CCc2c(F)cc(F)cc2F)nc(=O)c2ccccc21 | 26% | 39% | 3% | 89% (active) | inactive | inactive | inactive | inactive
O=C(NCCc1ccccc1)N(Cc1cccc(-c2ccc(CNC3CCCC3)cc2)c1)C1CCN(Cc2ccccc2)CC1 | 84% (active) | 36% | 0% | 98% (active) | inactive | inactive | inactive | inactive
CCCCCCN1CCN(Cc2cccc(NC(=O)c3cccc(OCC)c3)c2)CC1 | 48% | 65% (active) | 0% | 85% (active) | inactive | inactive | inactive | inactive
Cc1cccc2[nH]c(-c3cccc(-c4cccc(NC(=O)C5CC(=O)Nc6ccccc65)c4)c3)nc12 (stereo not given) | 25% | 13% | 0% | 85% (active) | inactive | inactive | inactive | inactive
OCCC1CCN(Cc2ccc(-c3ccc(-c4nc5ccccc5[nH]4)cc3)cc2)CC1 | 98% (active) | 35% | 2% | 99% (active) | inactive | inactive | inactive | inactive
COc1ccc2c(c1)Sc1ccccc1C(N1CCN(CCO)CC1)C2 (stereo not given) | 4% | 11% | -3% | 95% (active) | inactive | inactive | inactive | inactive
CCc1cc([C@H]2O[C@@H](n3cnc4c(NCC(c5ccccc5)c5ccccc5)nc(NCCNc5ccccn5)nc43)[C@H](O)[C@@H]2O)on1 | 32% | 14% | -9% | 94% (active) | inactive | inactive | inactive | inactive
CNC(=O)c1cnc(Nc2ccc(N3CCN(C)CC3)cc2)nc1Nc1cccc(OC(C)C)c1 | 102% (active) | 16% | 4% | 100% (active) | inactive | inactive | inactive | inactive

Compound | growth inhibition [1] | inhibition [2] | inhibition [3] | growth inhibition [4] | outcome [5] | outcome [6] | outcome [7] | outcome [8]
COc1ccc(Nc2nccc(N3CCC(NS(=O)(=O)c4ccc(NC(C)=O)cc4)C3)n2)cc1 (stereo not given) | 16% | 3% | -2% | 100% (active) | inactive | inactive | inactive | inactive
CCCCCCc1cc(Oc2c(I)cc(C[C@H](N)C(=O)O)cc2I)ccc1O | -5% | -2% | -1% | 97% (active) | inactive | inactive | inactive | inactive
CN(C)CCOc1cccc(-c2cnc(N)c(-c3nc4ccc(S(C)(=O)=O)cc4[nH]3)c2)c1 | 82% (active) | 39% | 1% | 100% (active) | inactive | inactive | inactive | inactive
CN1CCN(CCNc2c3ccccc3nc3ccc4ccccc4c23)CC1 | 99% (active) | 22% | -6% | 99% (active) | inactive | inactive | inactive | inactive
Cn1c(NC2CCN(CC3CCN(C(=O)/C=C/c4ccc(Cl)c(Cl)c4)CC3)CC2)nc2ccccc21 | 100% (active) | 99% (active) | 3% | 101% (active) | inactive | inactive | inactive | inactive
CCOc1ccc2c(NN=Cc3ccccc3F)cc(C)nc2c1 | 77% (active) | -1% | -5% | 101% (active) | inactive | inactive | inactive | inactive
CCN1CCN(Cc2ccc(-c3ccc(NS(=O)(=O)c4cccc5cccnc45)cc3)cc2)CC1 | 42% | 29% | -2% | 90% (active) | inactive | inactive | inactive | inactive
Cc1cccc2[nH]c(-c3ccc(-c4ccc(CN5CCN(c6ccc(C#N)cn6)CC5)cc4)s3)nc12 | 44% | 10% | 2% | 98% (active) | inactive | inactive | inactive | inactive
NC1CCN(c2nc(NCCCc3ccc(O)cc3)nc(NCc3ccccc3-c3ccccc3)n2)CC1 | 45% | 11% | 4% | 102% (active) | inactive | inactive | inactive | inactive
c1ccc(-n2ncc(CNCc3ccc(-c4ccc(-c5nc6ccccc6[nH]5)s4)cc3)n2)cc1 | 46% | 27% | 4% | 93% (active) | inactive | inactive | inactive | inactive
FC(F)(F)c1cccc(Nc2nc(-n3ccnc3)nc(-n3ccnc3)n2)c1 | 9% | 5% | 1% | 97% (active) | inactive | inactive | inactive | inactive
S=C(NCCCCCN1CCC(c2c[nH]c3ccccc23)CC1)Nc1ccc(Cl)c(Cl)c1 | 31% | 89% (active) | -3% | 101% (active) | inactive | inactive | inactive | inactive
Cc1cccc2[nH]c(-c3cccc(-c4cccc(NC(=O)NCc5cccc(F)c5)c4)c3)nc12 | 32% | 11% | -2% | 98% (active) | inactive | inactive | inactive | inactive
Oc1ccc(CCNCCCCNCCc2ccc(Cl)cc2)cc1O | -1% | 33% | -1% | 94% (active) | inactive | inactive | inactive | inactive
CCCCNc1nccc2ccc(-c3ccncc3)cc12 | 1% | 6% | 1% | 93% (active) | inactive | inactive | inactive | inactive
CN(C)CCOc1cc(NC(=O)c2ccc(-c3ccc(Cl)cc3Cl)cc2)ccc1-c1ccccc1 | 26% | 45% | -4% | 98% (active) | inactive | inactive | inactive | inactive
CCn1ncc2c(N3CCCC3=O)cc(C(=O)N[C@@H](Cc3ccccc3)[C@H](O)CNC(C)(C)c3cccc(OC)c3)cc21 | 97% (active) | 6% | 0% | 98% (active) | inactive | inactive | inactive | inactive
COc1ccc2cc(C(=O)NC3CCC(CCN4CCc5cc(C#N)ccc5C4)CC3)[nH]c2c1 (stereo not given) | -1% | 9% | -10% | 88% (active) | inactive | inactive | inactive | inactive
CCN(CC)CC(O)Cc1c2ccc([N+](=O)[O-])cc2nc2cc(OC)c(OC)cc12 (stereo not given) | 37% | 41% | -6% | 100% (active) | inactive | inactive | inactive | inactive
CCO[C@H]1CN[C@H](C#Cc2cc3c(Nc4ccc(OCc5cccc(F)c5)c(Cl)c4)ncnc3s2)C1 | 37% | 8% | 2% | 100% (active) | inactive | inactive | inactive | inactive
